G9a inh: blocks human histone lysine methyltransferase G9a; AID 504332; G9a H3K9 monomethylation, AlphaScreen, 2 h; Q96KQ7; Potency, µM (titrated, usually from 102 µM), hits mostly inhibitors; 350,000 compounds, 8.8% hits; note: nearly all actives have a fitted effect of over 75% in size
Target sequence (Q96KQ7 913-1193 limits assumed): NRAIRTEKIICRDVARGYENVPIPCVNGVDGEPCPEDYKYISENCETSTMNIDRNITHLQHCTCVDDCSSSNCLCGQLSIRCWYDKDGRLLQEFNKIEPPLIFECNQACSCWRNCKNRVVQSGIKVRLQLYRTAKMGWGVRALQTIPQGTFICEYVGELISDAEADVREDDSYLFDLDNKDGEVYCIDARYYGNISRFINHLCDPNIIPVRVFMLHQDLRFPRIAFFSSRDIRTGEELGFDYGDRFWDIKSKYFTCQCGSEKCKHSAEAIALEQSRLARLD
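G9a (20 nM) preincubated 15 min RT with compounds, then 500 nM biotinylated H3K9 peptide and 20 uM SAM added; 2 h RT reaction. Monomethyl-H3K9 product detected by AlphaScreen with anti-H3K9me1 antibody, streptavidin donor and anti-rabbit IgG acceptor beads.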
VDR inhibitor: vitamin D3 receptor (human) inhibition; P11473; AID 504847; Potency, µM, usual class: inhibitors; 400,000 compounds, 0.93% hits; VDR-SRC2-3 peptide fluorescence polarization, 2 h
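FP read-out; VDR + SRC2-3 coactivator peptide; 23 nl compound by pintool; 2 h RT incubation; reagents held at 4 deg C, protected from light.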
JMJD2A Tudor inh: JMJD2A Tudor domain (human) inhibition; O75164; AlphaScreen JMJD2A-Tudor / H3K4me3 peptide binding; Potency, µM (series often up to 114 µM), most hits filed as inhibitors; 390,000 compounds, 4.4% hits; note: nearly all actives have a fitted effect of over 50% in size
PLK1 PBD block: PLK1 (human) polo-box domain binding inhibition; Potency, µM, hits mostly inhibitors; Plk1 PBD binding of FITC phosphopeptide, fluorescence polarization; 360,000 compounds, 2.8% hits; note: series mostly up to about 57 µM; nearly all actives have a fitted effect of over 65% in size
HP1b chromo inh: inhibitors of HP1-beta chromodomain binding to methylated histone tails; P83916; AlphaScreen HP1-beta / biotin-H3K9me3 peptide binding; Potency, µM (titrated, usually from 114 µM), most hits filed as inhibitors; 390,000 compounds, 0.56% hits; AID 540317; note: nearly all actives have a fitted effect of over 70% in size
Target sequence (P83916 whole entry, looked up): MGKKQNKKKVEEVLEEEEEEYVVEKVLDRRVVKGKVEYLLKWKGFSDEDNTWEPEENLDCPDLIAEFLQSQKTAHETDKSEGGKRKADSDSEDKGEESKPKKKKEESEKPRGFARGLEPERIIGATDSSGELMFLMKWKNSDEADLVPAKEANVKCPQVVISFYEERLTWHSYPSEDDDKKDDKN
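Compound inhibition of the preformed complex between 50 nM HP1-beta and 50 nM biotinylated H3K9me3 peptide was read by AlphaScreen. Buffer was PBS pH 7.4 with 0.01% Tween-20. Incubations ran 30 min at room temperature, with 10 ug/mL donor/acceptor beads.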
BAZ2B inh: inhibitors of human BAZ2B bromodomain. Q9UIF8. AlphaScreen BAZ2B-H3K14Ac peptide displacement. Potency, µM (series often up to 114 µM), most hits filed as inhibitors. 360,000 compounds, 4.4% hits. AID 504333; note: nearly all actives have a fitted effect of over 60% in size
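BAZ2B (50 nM) with biotin-H3(5-23)K14Ac peptide (50 nM) in PBS pH 7.4, 0.01% Tween-20, preformed 30 min, then compound 30 min at room temperature; top concentration 110uM. AlphaScreen streptavidin donor/nickel chelate acceptor beads (10 ug/mL final), 20 min dark, signal read.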
A number is an active result; – = inactive; ? = inconclusive; · = no result given; ! = a repeat was not active; [ ] = another dose, or the depositor's remark. Sampled rows, rich in hits. Any-hit rate of the full collection: about 11%. Calls come from the whole dose curve; as a rule, active = well fitted curve in the direction sought with a large enough effect; inconclusive = small, poorly fitted or top-dose-only effect, or another doubt; inactive = no such curve, though single readings can be large; an effect the other way counts as inactive or inconclusive.

SMILES	G9a inh	VDR inhibitor	JMJD2A Tudor inh	PLK1 PBD block	HP1b chromo inh	BAZ2B inh
CCC(C)C1NC(=O)C(C(C)=O)=C1O (centres undefined)	–[12.7 µM]	–	–	–	–	50µM
CCOc1ccc([N+](=O)[O-])cc1CNCCc1ccccc1	–	–	–	–	–	–
Cc1ccc(-c2nc(CN3C(=O)CN=C(c4ccccc4)c4ccccc43)c(C)o2)cc1	?	–	–	·	–	–
COc1ccccc1CNCCc1cccc(Cl)c1	·	·	·	–	·	·
COc1ccc(OC)c(CNCCc2ccc(OC)c(OC)c2)c1	·	–	18µM	–	–	?
CC(C)=CCOc1c2occc2cc2ccc(=O)oc12	–[2.33 µM]	?	?	27µM	–	–
CN1C(=O)N(C)C(=O)C2(Cc3cc([N+](=O)[O-])ccc3N3CCN(C(=O)c4ccccc4)CC32)C1=O (centres undefined)	–	–	–	–	–	–
O=[N+]([O-])c1cc(-c2ccc([As](=O)(O)O)cc2)ccc1[As](=O)(O)O	50µM	·	·	·	·	?
CCC(=NCCCN1CCOCC1)c1c(O)n(Cc2ccccc2)c(=O)[nH]c1=O	13µM	–	–	–	–	–
Cc1cc(C)c(N)cc1C	–[0.501 µM]	–	–	–	–	–
CC(=NCCN1CCOCC1)c1c(O)n(-c2ccccc2C)c(=O)[nH]c1=O	–	–	–	–	–	–
Cn1c(O)c(C(c2ccccn2)c2c(O)n(C)c(=S)[nH]c2=O)c(=O)[nH]c1=S	–[0.0925 µM]	–	79µM	–	–	50µM
COc1cc(CC2(CCc3ccncc3)C(=O)NC(=O)NC2=O)cc(OC)c1OC	–	–	–	–	–	–
COc1ccc(OCC(=O)N2CCN(Cc3c[nH]c4ccccc34)CC2)cc1	3.5µM	–	3.5µM	–	?	·
Cc1ccc(C)c(N2CCN(C(=O)C3CCN(Cc4nc(-c5cccc(Cl)c5)oc4C)CC3)CC2)c1	?	–	40µM	·	–	8.9µM
COc1cc2c(c(OC)c1OC)-c1ccc(O)c(=O)cc1[C@@H](NC(C)=O)CC2	·	–	56µM	–	–	·
Cc1ccc2c(c1)C1CN(C)CCC1N2C(=O)Nc1ccc(Cl)cc1 (centres undefined)	–	–	–	–	–	–
C=C1C(=O)OC2CC3(C)OC3CCC(C)=CC(OC(C)=O)C12 (centres undefined)	·	71µM	–	–	–	·
CCC12CN3CC(CC)(CN(C1)C3c1c(C)[nH]c(=O)[nH]c1=O)C2=O (centres undefined)	?	–	–	·	–	–
CN(C)c1ccc(NC(=O)c2sc3nc4c(cc3c2N)N2CCC4CC2)cc1	5µM	–	–	·	–	?
CCC(C)N=Cc1c(O)n(-c2ccccc2)c(=O)[nH]c1=O (centres undefined)	10µM	?	–	27µM	–	–
COc1cc2c(cc1OC)[C@H](C)NCC2	–[21.5 µM]	–	·	·	·	·
CC(=O)O[C@H]1CCC2C3CCC4=CC(=O)CCC4=C3C=C[C@@]21C (some centres undefined)	45µM	–	?	?	?	–
Cc1ccccc1-n1c(O)c(/C=N/NC(=O)c2ccncc2)c(=O)[nH]c1=O	–	–	89µM	–	–	?
CC1=CCCC2C1(C)CCC(C)C2(C)CC/C(C)=C/C[n+]1cn(C)c2c(N)ncnc21 (centres undefined)	–[2.33 µM]	?	·	·	·	·
SMILES	G9a inh	VDR inhibitor	JMJD2A Tudor inh	PLK1 PBD block	HP1b chromo inh	BAZ2B inh
CCCCn1c(O)c(C=NCCN2CCCCC2)c(=O)[nH]c1=O	79µM	–	–	–	–	–
Cc1ccc(N=Cc2c(O)n(-c3ccc(C)cc3)c(=O)[nH]c2=O)cc1	·	–	–	–	–	·
C[C@H](NC(=O)[C@@H](N)Cc1ccc(O)cc1)C(=O)N[C@@H](Cc1ccccc1)C(=O)N[C@@H](Cc1ccccc1)C(N)=O	–	–	·	·	·	·
COc1ccc(CN2Cc3cnnn3-c3ccccc3C2c2ccccc2)cc1 (centres undefined)	·	–	–	–	–	·
CC(Cc1ccccc1)NC(=O)CN1CCCC1=O (centres undefined)	?	–	–	–	–	–
COC1C(O)C(C)O[C@@H](OC2CC[C@@]3(C)C4CC[C@]5(C)C(C6=CC(=O)OC6)CC[C@@]5(O)C4CC[C@@H]3C2)C1O (some centres undefined)	·	–	·	·	·	·
Cc1cc(C)c(-n2c(O)c(/C=N/NC(=O)c3ccncc3)c(=O)[nH]c2=O)c(C)c1	–	–	?	–	–	–
N#Cc1c(/N=C/C2C(=O)NC(=S)NC2=O)sc2c1CCCC2	28µM	?	–	?	–	?
Cc1c(N=Nc2c(O)n(Cc3ccccc3)c(=O)[nH]c2=O)c(=O)n(-c2ccccc2)n1C	?	?	20µM	–	–	10µM
Cc1c(N=Nc2c(O)n(C)c(=O)n(C)c2=O)c(=O)n(-c2ccccc2)n1C	?	–	–	–	–	35µM
C[C@H](N)C(=O)N[C@@H](C)C(=O)N[C@@H](Cc1ccccc1)C(=O)CCl	16µM	?	·	·	·	·
O=C(Nc1cccnc1)C1CCN(S(=O)(=O)c2cccs2)CC1	–	–	–	–	–	–
COc1ccc(CN2Cc3cnnn3-c3ccccc3C2C#N)cc1 (centres undefined)	·	20µM	–	–	–	·
CN1C(=O)[C@@H](NC(=O)c2cc3ccccc3[nH]2)N=C(c2ccccc2)c2ccccc21	–	–	·	·	·	·
O=c1[nH]c(=S)n(-c2ccc(F)cc2)c(O)c1/C=N/N1CCOCC1	45µM	–	–	–	–	?
Cc1cc(C)cc(N2C(=O)NC(=O)/C(=C\C=C\c3ccco3)C2=O)c1	11µM	–	?	1.7µM	?	?
FC(F)(F)c1ccc2c(c1)N(CCCN1CCN(CCCl)CC1)c1ccccc1S2	10µM	–	16µM	–	–	40µM
CN1CCC[C@@H]1c1cccnc1	–	–	·	·	·	·
COc1cc(OC)c(OC)cc1CNCCc1ccc(F)cc1	·	–	63µM	–	–	–
NS(=O)(=O)c1ccc(-c2ccc(C=C3C(=O)NC(=S)NC3=O)o2)cc1	2.5µM	·	·	·	·	50µM
CNC(C)Cc1ccccc1OC (centres undefined)	–	–	·	·	·	·
COc1ccccc1CNCCc1ccc(F)cc1	–	–	32µM	–	?	50µM
CCCCN1C(=O)/C(=C/C=C/c2ccco2)C(=O)NC1=S	7.9µM	?	22µM	1.1µM	35µM	35µM
N[C@]1(C(=O)O)CC[C@@H](C(=O)O)C1 (racemic)	?	–	·	·	·	·
CCOP(=O)(c1ccccc1)C(O)c1ccc(F)cc1 (centres undefined)	0.63µM	–	–	–	–	–
SMILES	G9a inh	VDR inhibitor	JMJD2A Tudor inh	PLK1 PBD block	HP1b chromo inh	BAZ2B inh
COc1ccc(C(=O)C(C)(C)NO)cc1	?	–	50µM	–	?	?
CC(C)c1ccc(-n2c(O)c(/C=N/NC(=O)c3ccncc3)c(=O)[nH]c2=O)cc1	18µM	–	?	–	–	?
CCCc1nn(C)c2c1C(c1ccncc1)C(C#N)=C(N)O2 (centres undefined)	?	–	–	?	–	–
Cc1c(N=Cc2c(O)n(Cc3ccccc3)c(=O)[nH]c2=O)c(=O)n(-c2ccccc2)n1C	–	–	–	–	–	–
COc1ccc(CCNCc2ccccc2F)cc1	–	–	20µM	–	–	45µM
O=C1NC(=O)N(CCNc2ncc(C(F)(F)F)cc2Cl)C(=O)C1Cc1ccc(Cl)cc1 (centres undefined)	50µM	?	–	–	–	–
COc1ccc2nc(/N=C/c3c(O)n(-c4cccc(Cl)c4)c(=O)[nH]c3=O)sc2c1	·	50µM	?	–	–	–
Cc1cc2c(C(C)C)c(O)c(O)c(C=O)c2c(O)c1-c1c(C)cc2c(C(C)C)c(O)c(O)c(C=O)c2c1O	9.5µM	6.3µM	·	·	·	16µM

Screening results deposited in PubChem BioAssay by National Center for Advancing Translational Sciences (NCATS).
